These results are taken from PubChem BioAssay (Tox21).

Records with an inconclusive call do not appear. A call without a number means that no potency is given here. The source made the active and inactive calls. The call rests on the fitted dose curve. Numbered stars: 1 amine (or outer) side, 2 acyl side, 3 side chain; on linkers, the order of the positions; unused ones are H or OH. Bridge positions count the residues as written; N and C are the ends. Square brackets hold non-standard residues; d marks the D form. Peptide text beside a SMILES is read from it. I, II: the chains in the order shown. Actinocin(9to1) = Cc1c2oc3c(C)ccc(C(=O)[*:1])c3nc-2c(C(=O)[*:2])c(N)c1=O; NMeV = CN[C@H](C(=O)O)C(C)C; Sar = CNCC(=O)O

This experiment can be described thus: p53 small molecule agonists, cell-based qHTS assay with rat liver microsomes (AID 1963578). The settings on record: HCT-116 p53RE-bla, beta-lactamase ratio, 16 h; series mostly up to 66 µM. An excerpt: U.S. Tox21 Program National Center for Advancing Translational Sciences [NCATS] Division of Preclinical Innovation [DPI] U.S. Environmental Protection Agency [EPA] National Institutes of Environmental Health Sciences [NIEHS] National Toxicology Program [NTP] U.S. Food and Drug Administration [FDA] Tox21 Assay Overview: p53, a tumor suppressor protein, is activated following cellular insult, including DNA damage and other cellular stresses. The activation of p53 regulates cell fate by inducing DNA repair, cell cycle arrest, apoptosis, or cellular senescence. The activation of p53, therefore, is a good indicator of DNA damage and other cellular stresses. […] The activation of the reporter gene under culture conditions can be detected by fluorescence intensity. This cell line was used to screen the Tox21 10K compound library in the condition of presence of rat liver microsomes and to identify agonists that activate the p53 signaling pathway after in vitro metabolic activation (Ooka et al., Archive of Toxicology 96:1975-1987, 2022).
Tox21 Assay Protocol Summary: The p53RE-bla cells were dispensed at 4,000cells/3ul/well in 1536-well black-clear bottom plates. After the assay plates were incubated at 37 C, 5% CO2 incubator for 5 hours, 23 nL of compounds dissolved in DMSO, positive controls or DMSO only was transferred to the assay plate. Following compound addition, 3 uL of rat liver microsomes (Molecular Toxicology, Boone, NC) at final concentration of 0.5 mg/mL and 1uL of Beta-Nicotinamide adenine dinucleotide 2-phosphate (NADPH) at final concentration of 0.5 mg/mL were transferred to the assay plate. The plates were incubated at 37 C for 16 hours. 1 uL of LiveBLAzer detection mixture was added to each well and the plates were incubated at room temperature in the dark for 2 h.
On the technique in general: Quantitative high-throughput screening tests each substance at several concentrations.
Consider `CCCCOCCOCCOCCCC`, for which the Potency result is “inactive”.
As to `CC(C)(C)c1ccc(O)c(C(C)(C)C)c1`, the Potency result is “inactive”.
In the case of `C=C(C)C(=O)OCCCCCCCC(C)C` it was “inactive”; in that of `Cc1ccc(S(=O)(=O)NC2CCCCC2)cc1`, “inactive”; in that of `COC(=O)Cc1cccc2ccccc12`, “inactive”.
In the case of `CC(=O)Oc1ccccc1C(=O)Nc1ncc([N+](=O)[O-])s1` it was “inactive”.
In the case of `O=[N+]([O-])c1ccc2c(c1)Cc1ccccc1-2` it was “inactive”; in that of `Cc1cc(O)cc2c1O[C@](C)(CCC[C@H](C)CCC[C@H](C)CCCC(C)C)CC2`, “inactive”; in that of `CN1CCCC1`, “inactive”.
As to `COCCCC/C(=N\OCCN)c1ccc(C(F)(F)F)cc1`, the Potency result was “inactive”.
In the case of `CCCSc1ccc2nc(NC(=O)OC)[nH]c2c1` it was “inactive”.
In the case of `C=C(C)[C@@H]1CCC2=CC(=O)C[C@@H](C)[C@]2(C)C1` it was “inactive”.
In the case of `COC(=O)c1c(Cl)c(Cl)c(C(=O)OC)c(Cl)c1Cl` it was “inactive”.
As to `O=C(O)[C@@H](O)[C@H](O)[C@H](O)[C@@H](O)C(=O)O`, the Potency result was “inactive”.
In the case of `CC(C)(c1cc(Br)c(OCC(Br)CBr)c(Br)c1)c1cc(Br)c(OCC(Br)CBr)c(Br)c1` (stereo not given) it was “inactive”; in that of `C=C(C)C(=O)OCCCCCCOC(=O)C(=C)C`, “inactive”; in that of `O[C@@H]([C@H](O)[C@H](O)CBr)[C@H](O)CBr`, “inactive”.
In the case of `N=C(N=C(N)N)N1CCOCC1` it was “inactive”.
In the case of `IC(I)I` it was “inactive”; in that of `O=C(O)Cc1ccc(CCNS(=O)(=O)c2ccc(Cl)cc2)cc1`, “inactive”.
For the compound `O=C(O)c1ccccc1[N+](=O)[O-]`, the Potency entry was “inactive”.
In the case of `CC(C)CCCCOC(=O)c1ccccc1C(=O)OCCCCC(C)C` it was “inactive”; in that of `[Cl][Dy]([Cl])[Cl]`, “inactive”; in that of `O=c1[nH]c2cc(C(F)(F)F)c(N3CCOCC3)cc2n(CP(=O)(O)O)c1=O`, “inactive”.
In the case of `CCOc1ccccc1C(N)=O` it was “inactive”.
In the case of `C=CCCCCCCCC` it was “inactive”.
In the case of `BrC1CCC(Br)C(Br)CCC(Br)C(Br)CCC1Br` (stereo not given), the Potency result is “inactive”.
In the case of `O=C1CCCCCCCCCCCCCCCO1` it was “inactive”; in that of `CC(C)(O)C#CC(C)(C)O`, “inactive”; in that of `Cc1cc(C)cc(O)c1`, “inactive”.
In the case of `CCCCCC(C)=O` it was “inactive”.
In the case of `COC(=O)CCC(=O)O` it was “inactive”; in that of `Cc1c2oc3c(C)ccc(C(=O)N[C@@H]4C(=O)N[C@H](C(C)C)C(=O)N5CCC[C@H]5C(=O)N(C)CC(=O)N(C)[C@@H](C(C)C)C(=O)O[C@@H]4C)c3nc-2c(C(=O)N[C@@H]2C(=O)N[C@H](C(C)C)C(=O)N3CCC[C@H]3C(=O)N(C)CC(=O)N(C)[C@@H](C(C)C)C(=O)O[C@@H]2C)c(N)c1=O` (I: T[dV]P[Sar][NMeV] / II: T[dV]P[Sar][NMeV]; ester I:1-I:C, II:1-II:C; linker I:N-II:N via Actinocin(9to1)), “inactive”.
On to `CN(CC1(C)CCCO1)S(=O)(=O)c1ccc(Cl)c(S(N)(=O)=O)c1` (stereo not given), for which the Potency result was “inactive”.
For `C#CC(C)(O)CC(C)C` (stereo not given), the Potency result is “inactive”.
In the case of `Cc1ccc(C=O)cc1` it was “inactive”; in that of `C[C@@H]1CCC[C@H](C)N1CCCC(O)(c1ccccc1)c1ccccn1` (stereo not given in full), “inactive”.
In the case of `COc1ccc(CCN2CCC(Nc3nc4ccccc4n3Cc3ccc(F)cc3)CC2)cc1` it was “inactive”; in that of `CCCCCC(=O)O[C@]1(C(C)=O)CC[C@H]2[C@@H]3CCC4=CC(=O)CC[C@]4(C)[C@H]3CC[C@@]21C`, “inactive”.
In the case of `CC[C@H](C)[C@@H](C(=O)O)n1sc2ccccc2c1=O` it was “inactive”.
